TRHR agonist – agonists of human TRH receptor; AID 493084; 0.18% of 360,000 active; activation, % at 2 µM; TRHR cells, calcium flux fluo-8, FDSS agonist mode; in the data active = activation above about 30%
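Read-out: compound-evoked intracellular calcium rise in TRHR cells, fluo-8 dye, kinetic FDSS fluorescence at 1 s/cycle following a 10-cycle baseline. Cells cultured overnight before dye loading (30 min–1.5 h, RT).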
TRPV1 ag – human TRPV1 agonism | TRPV1-expressing cells, Fluo-8 calcium influx, agonist mode | activation, % at 8.33 µM | 0.19% of 320,000 active; in the data active = activation above about 80%; inconclusive = between about 30% and that limit
Target sequence (Q8NER1 whole entry, looked up): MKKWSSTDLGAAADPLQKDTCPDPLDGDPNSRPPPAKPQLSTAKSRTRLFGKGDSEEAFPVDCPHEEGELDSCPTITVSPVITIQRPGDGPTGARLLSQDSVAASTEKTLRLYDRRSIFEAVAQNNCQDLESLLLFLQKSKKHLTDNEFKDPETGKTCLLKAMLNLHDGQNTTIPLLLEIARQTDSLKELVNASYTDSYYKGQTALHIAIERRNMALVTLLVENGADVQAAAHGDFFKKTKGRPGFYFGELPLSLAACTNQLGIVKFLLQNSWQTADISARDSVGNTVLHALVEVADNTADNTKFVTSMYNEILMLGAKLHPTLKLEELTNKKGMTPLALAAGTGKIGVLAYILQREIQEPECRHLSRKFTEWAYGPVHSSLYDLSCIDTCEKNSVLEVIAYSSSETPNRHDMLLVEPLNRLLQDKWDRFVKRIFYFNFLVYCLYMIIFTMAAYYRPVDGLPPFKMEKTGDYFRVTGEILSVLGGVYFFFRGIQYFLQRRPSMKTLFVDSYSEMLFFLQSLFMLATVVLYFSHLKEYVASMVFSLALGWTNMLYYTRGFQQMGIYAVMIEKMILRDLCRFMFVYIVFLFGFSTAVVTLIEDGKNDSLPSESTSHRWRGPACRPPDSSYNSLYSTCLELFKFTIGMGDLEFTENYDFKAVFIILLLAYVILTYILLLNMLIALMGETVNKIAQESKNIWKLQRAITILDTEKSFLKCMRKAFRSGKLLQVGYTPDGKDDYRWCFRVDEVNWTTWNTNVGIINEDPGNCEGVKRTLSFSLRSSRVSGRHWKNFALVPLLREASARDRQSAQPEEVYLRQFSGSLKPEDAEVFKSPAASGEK
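Cells expressing TRPV1 were dye-loaded with Fluo-8 and read kinetically: 10 s baseline, 3 min after compound (agonist portion), then 2 min after EC20 capsaicin (allosteric enhancer portion). Calcium-bound dye fluorescence at 480/520 nm.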
TRPV1 PAM – human TRPV1 potentiation; 0.02% of 320,000 active; potentiation, % at 8.33 µM; TRPV1-expressing cells, Fluo-8 calcium influx, capsaicin EC20 potentiation; in the data active = potentiation above about 80%; inconclusive = between about 30% and that limit
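TRPV1-expressing cells were cultured overnight at 35.5C and loaded with Fluo-8 calcium dye for 40 to 90 min at room temperature. After a 10 s baseline, compound was added and calcium influx was read kinetically for 3 min (ex 480/em 520 nm).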
TRPML1 ag – agonists of human TRPML1 channel | 0.12% of 410,000 active | TRPML1-expressing cells, Ca2+ dye fluorescence, FDSS | activation, % (concentration not given with the values); in the data active = activation above about 50%; inconclusive = mostly about 30% to 49%
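Kinetic FDSS Ca2+ read in Tet-induced TRPML1-DL cells (ABD Ca8 dye plus quencher, 45-90 min RT loading): baseline, then compound, then 110 s agonist window; EC80 agonist 54-4 at 4uM final added afterwards for a 110 s antagonist window.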
TRPML1 inh – human mucolipin-1 channel inhibition; Q9GZU1; TRPML1-inducible cells, Ca2+ dye fluorescence, FDSS; active compounds read low; inhibition of EC80 agonist-evoked calcium signal; activity change, negative = inhibition, % (test concentration not listed); 0.02% of 390,000 active; AID 624415; in the data active = activity change below about -50%; inconclusive = between about -30% and that limit;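 also: stimulus is agonist 54-4 at its EC80 concentration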
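TRPML1-DL cells, Tet-induced overnight (~16 h, 37 °C) at 1,500 cells/well, were loaded with Ca8 no-wash dye plus quencher for 45-90 min at room temperature. Compounds were pinned during FDSS kinetic reading; agonist 54-4 at EC80 (4 uM final) then added.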
TRHR enhancer – allosteric enhancers of human TRH receptor; P34981; TRHR cells, fluo-8 calcium fluorescence, EC20 TRH enhancement; enhancement, % at 2 µM; 0.66% of 360,000 active; AID 493056; in the data active = enhancement above about 30%
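Enhancer read-out: after compound pinning and an initial kinetic agonist-mode read, an EC20 of TRH (10 nM final) was injected and fluo-8 calcium signal (Ex 480/Em 530) followed at 1 s/cycle for 100 cycles in TRHR-expressing cells.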
A number is an active result; - = inactive; ? = inconclusive; . = not tested or not shown. This is a sample that favours compounds with a hit; in the whole collection about 0.99% have one here.

SMILES	TRHR agonist	TRPV1 ag	TRPV1 PAM	TRPML1 ag	TRPML1 inh	TRHR enhancer
CCOC(=O)c1ccc(NC(=O)c2n[nH]c(=O)c3ccccc23)cc1	-	-	-	-	-	-
CC(=O)N1CCN(Cc2ccc(Br)s2)CC1	-	-	-	-	-	30
O=C(Cn1cncn1)NCc1ccccc1Br	-	-	-	-	-	-
Cc1ccc(N(CC(=O)N/N=C/c2cc(C)n(-c3ccccc3C)c2C)S(C)(=O)=O)cc1	-	-	-	-	-	33
Cc1cc(C(=O)COC(=O)c2ccc(O)cc2)c(C)n1CCc1ccc(F)cc1	-	-	-	-	-	33
CC/C(=C\c1ccc(C(=O)OC)cc1)c1cc(OC)cc2oc3ccccc3c12	.	.	.	-	.	.
COc1cc(C(=O)Nc2cccc(OCc3cc(=O)n4cc(C)sc4n3)c2)cc(OC)c1OC	-	.	.	-	-	-
CCOC(=O)c1c(C)c(C(=O)NCc2cccnc2)c(C)n1C	-	-	-	-	-	-
Cc1cccc(OCCC(=O)NO)c1	.	.	.	-	.	.
O=C(NCc1ccc2c(c1)OCO2)C(=O)NCC1CCCO1 (configuration not stated)	-	-	-	-	-	-
O=C(Nc1nnc(SCc2ccccc2)s1)C1=COCCO1	-	-	-	-	-	-
COc1ccc(OC)c(Nc2nc(-c3cccs3)cs2)c1	-	-	-	-	-	-
NC(=O)C1CCN(C(=O)c2ccccc2NC(=O)c2nsc3ccccc23)CC1	-	.	.	-	?	-
C=C1C=C(C(F)F)n2ncc(C(=O)Nc3ccc(N(CC)CC)cc3)c2N1	.	.	.	-	.	.
Cc1cccc(NC(=O)C2CCCN(S(=O)(=O)c3c(C)nn(C)c3C)C2)c1 (configuration not stated)	.	.	.	-	-	.
CCSC(=O)N1CCN(/[N+]([O-])=N/Oc2ccc([N+](=O)[O-])cc2[N+](=O)[O-])CC1	.	.	.	-	-	.
O=C1CCC2CCCCC2(O)O1 (configuration not stated)	-	-	-	-	-	33
O=C(NNc1c(Cl)cccc1Cl)c1sc2ccccc2c1Cl	.	.	.	-	.	.
NS(=O)(=O)c1ccc(CCNC(=O)COC(=O)C2CCC2)cc1	-	-	-	-	-	33.2
COc1cccc2c1C(=O)/C(=C/c1ccc(N(C)C)cc1)C2	.	.	.	-	.	.
CC(C)Oc1ccc(C(=O)Nc2ccc([N+](=O)[O-])cc2)cc1	-	?	-	-	-	-
CCOc1ccc(C(=O)Nc2ccc3nn(-c4ccc(OC)c(Cl)c4)nc3c2)cc1	-	.	.	-	-	-
Cc1cccc(OCC(=O)Nc2cccc(C(=O)OCc3cc(=O)n4c(C)csc4n3)c2)c1	-	.	.	-	-	-
O=S(=O)(c1ccc(Cl)cc1)N1CCN(C2CCN(Cc3ccccc3)CC2)CC1	-	-	-	-	-	-
CCCCCCC[n+]1ccc(/C=C/c2c(C)[nH]c3ccccc23)cc1	.	.	.	57	.	.
SMILES	TRHR agonist	TRPV1 ag	TRPV1 PAM	TRPML1 ag	TRPML1 inh	TRHR enhancer
CC(C)Oc1cccc(C(=O)NC(=S)NCc2cccnc2)c1	-	-	-	-	-	39.7
COc1cc(/C=C/C(=O)/C=C(O)/C=C/c2ccc(O)c(OC)c2)ccc1O	57.9	?	-	?	-	-
CC(C)(C)OC(=O)Cc1nnc(-c2cc3ccccc3[nH]2)o1	-	.	.	.	.	-
COc1ccc(S(=O)(=O)N(C)CC(=O)NCCC2=CCCCC2)cc1	-	-	-	-	-	34.8
CC(=O)Nc1ccc(N/C(N)=N/c2nc(C)cc(C)n2)cc1	-	-	-	-	-	-
O=C1CSC(c2ccc(Cl)cc2)N1c1cccnc1 (configuration not stated)	-	-	-	78	-	-
O=C1c2cccc3c(N4CCCCC4)ccc(c23)C(=O)N1c1ccc(O)cc1	134	?	-	?	-	-
CCN(CC)c1ccc(/C=C/C(=O)C2C(=O)C=C(C)OC2=O)cc1 (configuration not stated)	222	94	-	127	-	40
CC(=O)Nc1nc(S(=O)(=O)c2ccc(C)cc2)c(Cl)s1	-	-	-	-	-	-
Cc1ccc(-n2c(C)n[nH]c2=S)cc1	-	-	-	-	-	-
CCN(CC)c1ccc(C(=O)NNC(=O)CCl)cc1	-	-	123.5	-	-	-
O=C(c1ccc(Br)s1)N1CCN(Cc2ccc3c(c2)OCO3)CC1	-	?	-	-	-51	-
CCc1ccc(/C=N/NC(=O)c2c[nH]c3ccccc23)s1	-	85	-	-	-	-
O=C(CSC1=NS(=O)(=O)c2ccccc21)Nc1ccccc1	-	-	-	-	-	-
C/C(CC(=O)Nc1cc(C)ccn1)=N\NC(=O)c1ccccc1C	-	-	-	61	-	-
CCOC(=O)C(NC(C)=O)C(=O)Nc1ccc(C(C)C)cc1 (configuration not stated)	-	-	-	-	-	38.8
CCOC(=O)c1c(NC(=O)CCCOc2ccccc2C)sc2c1CCC(C)C2 (configuration not stated)	-	.	.	-	-	33
COc1cc(NC(=O)COc2c(C)cc(C)cc2[N+](=O)[O-])c(OC)cc1Cl	-	-	-	-	-	-
CC(=O)NC1CCCc2c1cnn2-c1ccc(C(C)(C)C)cc1 (configuration not stated)	-	?	-	-	-	-
Cc1cccc(-n2nc(C)c(C(=O)N3CCN(c4ccccc4)CC3)c2-n2cccc2)c1	-	.	.	71.4	-	-
Cn1nccc1C(=O)NC1CCCc2c1cnn2-c1ccc(C(C)(C)C)cc1 (configuration not stated)	-	81	-	-	-	-
Cc1ccc2cc(NC(=O)Cc3ccccc3)ccc2n1	-	-	-	-	-	-
COc1cc(C)ccc1OCc1cc(C(=O)N2CCCCCCC2)no1	-	-	-	-	-	39.1
Nc1cccc(-c2nnc3n2CCCCC3)c1	-	-	-	-	-	-
O=C(c1cc(COc2ccc(F)cc2Cl)on1)N1CCC(c2ccncc2)CC1	-	85.6	-	-	-	-
COc1ccc(CCNC(=O)c2ccc3c(c2)N(Cc2cc(C)ccc2C)C(=O)c2ccccc2S3=O)cc1OC (configuration not stated)	-	.	.	-	-	31
COc1ccc(-c2cc(C(=O)Oc3cccc(C)c3)c3ccccc3n2)cc1	-	.	.	-	-	-
CCCCCCc1cc2cc(/C(N)=N/NC(=O)c3ccncc3)c(=O)oc2cc1O	122	?	-	?	-	-
COc1ccccc1CNc1nc(-c2ccco2)nn1S(C)(=O)=O	-	.	.	-	-	-
